Measured values reported in PMC10812921, “Transcriptional Coactivator BOB1 (OBF1, OCA-B) Modulates the Specificity of DNA Recognition by the POU-Domain Factors OCT1 and OCT2 in a Monomeric Configuration”.

These sequences were tested against POU1 (OCT1 POU domain) (human, UniProt P14859 260-458) (assay: EMSA-SELEX-seq; no BOB1; 20 mM Tris-HCl pH 7.6, 140 mM NaCl, 10% glycerol, 0.5 mM EDTA, 0.05% Triton X-100, 0.1 mg/mL BSA, 0.1 mg/mL poly(dI-dC), 5 mM DTT, room temperature, 20 min; high values mean tight binding). Conditions: protein: recombinant; dsDNA, one strand shown.
Chain of POU1 (OCT1 POU domain) (P14859 260-458): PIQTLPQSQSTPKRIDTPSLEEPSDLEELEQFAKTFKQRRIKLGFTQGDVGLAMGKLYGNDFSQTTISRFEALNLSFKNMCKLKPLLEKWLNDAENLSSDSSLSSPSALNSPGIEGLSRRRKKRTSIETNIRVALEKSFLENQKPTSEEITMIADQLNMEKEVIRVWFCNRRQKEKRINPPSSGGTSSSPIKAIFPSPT
Outline: (§1)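 Tagged POU-domain proteins were expressed in E. coli BL21, purified under denaturing conditions and renatured. Then 30 ng was mixed with 300 ng of a PCR-amplified double-stranded random 35-nt library, with or without 28 ng coactivator protein, in 20 μL Tris–HCl pH 7.6 binding buffer for 20 min at RT. Complex bands were cut from native 6% PAGE, eluted and PCR-amplified over four rounds, then Illumina-sequenced. Binding preference is the percentage of sequenced 8-mers matching a motif pattern.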

Sequence	binding signal
ACGACAAA	0.0217 % of ANNNNAAN 8-mers
AAAAAAAC	0.0583 % of ANNNNAAN 8-mers
AGTCCAAA	0.0256 % of ANNNNAAN 8-mers
AAATCAAT	0.139 % of ANNNNAAN 8-mers
ACGAAAAC	0.0256 % of ANNNNAAN 8-mers
ACATGAAT	0.151 % of ANNNNAAN 8-mers
AATCGAAC	0.0366 % of ANNNNAAN 8-mers
AGCCTAAA	0.0271 % of ANNNNAAN 8-mers
AGCTTAAA	0.037 % of ANNNNAAN 8-mers
AAATGAAG	0.17 % of ANNNNAAN 8-mers
ACAGTAAG	0.0328 % of ANNNNAAN 8-mers
AAGGTAAA	0.108 % of ANNNNAAN 8-mers
AGTTAAAA	0.0778 % of ANNNNAAN 8-mers
AGACTAAG	0.0278 % of ANNNNAAN 8-mers
AGTCGAAC	0.0221 % of ANNNNAAN 8-mers
AAGCCAAC	0.0137 % of ANNNNAAN 8-mers
AAGTTAAC	0.0347 % of ANNNNAAN 8-mers
ATCTGAAC	0.0275 % of ANNNNAAN 8-mers
AGTAAAAT	0.226 % of ANNNNAAN 8-mers
ATCGAAAT	0.0694 % of ANNNNAAN 8-mers

Sequence	binding signal
AATTCAAG	0.101 % of ANNNNAAN 8-mers
ACCAGAAG	0.0137 % of ANNNNAAN 8-mers
AACGTAAT	0.077 % of ANNNNAAN 8-mers
ATATCAAA	0.0877 % of ANNNNAAN 8-mers
AAAGAAAC	0.0355 % of ANNNNAAN 8-mers
ATACAAAA	0.144 % of ANNNNAAN 8-mers
AGGCCAAG	0.0271 % of ANNNNAAN 8-mers
AATACAAC	0.0412 % of ANNNNAAN 8-mers
AAGTTAAT	0.165 % of ANNNNAAN 8-mers
ACAGGAAC	0.0244 % of ANNNNAAN 8-mers
AAGTAAAG	0.0545 % of ANNNNAAN 8-mers
AAGGGAAT	0.115 % of ANNNNAAN 8-mers
ACCCAAAG	0.0198 % of ANNNNAAN 8-mers
AACACAAC	0.016 % of ANNNNAAN 8-mers
ACAGCAAG	0.0156 % of ANNNNAAN 8-mers
ACGTTAAC	0.024 % of ANNNNAAN 8-mers
ACGTTAAA	0.0412 % of ANNNNAAN 8-mers
AGCTCAAG	0.0183 % of ANNNNAAN 8-mers
AAAGAAAA	0.0988 % of ANNNNAAN 8-mers

Each sequence was assayed against T1, POU2 (OCT2 POU domain) (human, UniProt P09086 175-386) in the same assay as above. Conditions: protein: recombinant; dsDNA, one strand shown.
T1 sequence: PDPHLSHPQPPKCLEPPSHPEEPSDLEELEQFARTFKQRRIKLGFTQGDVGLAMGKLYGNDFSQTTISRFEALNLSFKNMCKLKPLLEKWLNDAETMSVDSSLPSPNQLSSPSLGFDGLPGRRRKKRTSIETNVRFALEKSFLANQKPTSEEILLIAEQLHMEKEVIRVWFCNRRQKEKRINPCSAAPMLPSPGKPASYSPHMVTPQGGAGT
Outline: as §1

Sequence	binding signal
ACGACAAA	0.0299 % of ANNNNAAN 8-mers
AAAAAAAC	0.0593 % of ANNNNAAN 8-mers
AGTCCAAA	0.0299 % of ANNNNAAN 8-mers
AAATCAAT	0.143 % of ANNNNAAN 8-mers
ACGAAAAC	0.0259 % of ANNNNAAN 8-mers
ACATGAAT	0.179 % of ANNNNAAN 8-mers
AATCGAAC	0.0334 % of ANNNNAAN 8-mers
AGCCTAAA	0.0316 % of ANNNNAAN 8-mers
AGCTTAAA	0.0437 % of ANNNNAAN 8-mers
AAATGAAG	0.188 % of ANNNNAAN 8-mers
ACAGTAAG	0.0253 % of ANNNNAAN 8-mers
AAGGTAAA	0.109 % of ANNNNAAN 8-mers
AGTTAAAA	0.0915 % of ANNNNAAN 8-mers
AGACTAAG	0.0328 % of ANNNNAAN 8-mers
AGTCGAAC	0.0224 % of ANNNNAAN 8-mers
AAGCCAAC	0.0161 % of ANNNNAAN 8-mers
AAGTTAAC	0.038 % of ANNNNAAN 8-mers
ATCTGAAC	0.0265 % of ANNNNAAN 8-mers
AGTAAAAT	0.179 % of ANNNNAAN 8-mers
ATCGAAAT	0.0633 % of ANNNNAAN 8-mers

Sequence	binding signal
AATTCAAG	0.0886 % of ANNNNAAN 8-mers
ACCAGAAG	0.0167 % of ANNNNAAN 8-mers
AACGTAAT	0.0823 % of ANNNNAAN 8-mers
ATATCAAA	0.0806 % of ANNNNAAN 8-mers
AAAGAAAC	0.0339 % of ANNNNAAN 8-mers
ATACAAAA	0.0857 % of ANNNNAAN 8-mers
AGGCCAAG	0.0334 % of ANNNNAAN 8-mers
AATACAAC	0.0403 % of ANNNNAAN 8-mers
AAGTTAAT	0.178 % of ANNNNAAN 8-mers
ACAGGAAC	0.0265 % of ANNNNAAN 8-mers
AAGTAAAG	0.0541 % of ANNNNAAN 8-mers
AAGGGAAT	0.121 % of ANNNNAAN 8-mers
ACCCAAAG	0.0184 % of ANNNNAAN 8-mers
AACACAAC	0.019 % of ANNNNAAN 8-mers
ACAGCAAG	0.0155 % of ANNNNAAN 8-mers
ACGTTAAC	0.0316 % of ANNNNAAN 8-mers
ACGTTAAA	0.0506 % of ANNNNAAN 8-mers
AGCTCAAG	0.0173 % of ANNNNAAN 8-mers
AAAGAAAA	0.0892 % of ANNNNAAN 8-mers
